# Bioassay records (PubChem BioAssay)
# Cycloheximide cs: Cycloheximide Counterscreen for Small Molecule Inhibitors of Shiga Toxin; max response, %; AID 2314, 2010; hit rate 12% among 300,000; cell reporter, cycloheximide protein synthesis inhibition counterscreen; in the data active means max response mostly above about 13%, no sharp cut-off; inactive means mostly below about 14%; further: read at 38.3 µM for the half of the compounds with a filed dose; 0% is about no effect
# Shiga toxin inh: A qHTS for Small Molecule Inhibitors of Shiga Toxin; hit rate 9.2% among 290,000; inhibition, % at 38.7 µM; AID 2315, 2010; Vero cells, Shiga toxin protein synthesis inhibition reporter; in the data active means inhibition mostly above about 28%, no sharp cut-off; inactive means mostly below about 43%; further: 0% is about no effect
# AMA1 RON2 block: qHTS for Inhibitors of AMA1-RON; Towards Development of Antimalarial Drug Lead: Primary Screen | Potency, µM (doses to about 58.2 µM), for inactives: top-dose activity change, negative = inhibition, hits mostly inhibitors | Plasmodium falciparum AMA1 (3D7) - RON2 peptide interaction | AlphaScreen AMA1-biotinylated RON2 peptide binding | hit rate 0.2% among 360,000;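 further: potency means the concentration at half of the fitted maximal effect; 0% = vehicle wells and -100% = peptide control; nearly all actives have a fitted effect of over 45% in size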
#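 AMA1 (3D7) with his tag at 25 nM final met compounds first, then biotinylated RON2 peptide at 25 nM; detection used donor plus acceptor beads, 10 µg/mL apiece, read by AlphaScreen after 30 min at room temperature.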
# HCV inh: qHTS Assay for Inhibitors of Hepatitis C Virus (HCV); hit rate 3.4% among 340,000; AID 651820, 2012; Potency, µM (titrated, usually from 41.8 µM), for inactives: top-dose activity change, negative = inhibition, usual class: inhibitors; Huh7.5.1 HCVcc-Cre infection, luciferase reporter, 44 h; further: potency means the concentration at half of the fitted maximal effect; on the % scale 0 is the no-effect control and ±100 the full control effect
#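 Seed cells (1,000/well) for 4 h; treat with compound and infect with HCVcc-Cre, moi about 0.5. Incubate 44 h, then detect luciferase activity.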
# Pf growth 48h: Primary qHTS for delayed death inhibitors of the malarial parasite plastid, 48 hour incubation; AID 504832, 2011; Potency, µM (top dose mostly 28.7 µM), inactives show at the highest dose activity change, negative = inhibition, hits mostly inhibitors; hit rate 5.9% among 310,000; P. falciparum luciferase growth in erythrocytes, 48 h; further: potency means the concentration at half of the fitted maximal effect; on the % scale 0 is the no-effect control and ±100 the full control effect
#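 Growth was read as firefly luciferase luminescence after a 48 h, 37 C, 5% CO2 exposure of compounds to reporter-bearing P. falciparum cultures (0.1% parasitemia, 2% hematocrit final) in Albumax-supplemented RPMI 1640.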
# Pf growth 96h: Primary qHTS for delayed death inhibitors of the malarial parasite plastid, 96 hour incubation; P. falciparum luciferase reporter growth, 96 h; Potency, µM (titrated, usually from 28.7 µM), for the others: at the highest dose activity change, negative = inhibition, actives largely listed as inhibitors; hit rate 6.9% among 320,000; further: potency means the concentration at half of the fitted maximal effect; on the % scale 0 is the no-effect control and ±100 the full control effect
#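 Two parasite generations (96 h, 37 C, 5% CO2) of compound exposure in infected erythrocytes (0.05% parasitemia, 2% hematocrit). Luciferase-reporter P. falciparum; decreased luminescence indicates inhibited growth, aimed at apicoplast-acting delayed death.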
# Numbers without * were called inactive; u = inconclusive; x = not tested or not shown. Only some compounds are listed: those with a hit (about 21% of all), similar ones and a draw of the others. Unless noted, the call rests on the fitted dose curve; in most records, active means well fitted curve in the direction sought with a large enough effect; inconclusive means small, poorly fitted or top-dose-only effect, or another doubt; inactive means no such curve, though single readings can be large; an effect the other way counts as inactive or inconclusive.
SMILES,Cycloheximide cs,Shiga toxin inh,AMA1 RON2 block,HCV inh,Pf growth 48h,Pf growth 96h
O=[N+]([O-])c1cc2c(cc1C=Nc1ccccc1)OCO2,-3,-6,18%,17%,13%,0%
O=C(c1ccc(F)cc1)c1ccc(N2CCCC2)cc1,63*,151*,63%,u,u,u
Cc1ccc2ccc(C3C(=O)c4ccccc4C3=O)nc2c1,x,x,-7%,u,x,x
CC(=O)c1cnc(Oc2cc(Cl)ccc2Cl)nc1C,-5,-11,6%,6%,-5%,11%
CCCCN(C(=O)c1cc2c(s1)CCCC2)c1c(N)n(CCC)c(=O)[nH]c1=O,x,x,1%,17%,-5%,6%
CN(CC(=O)Nc1ccc(Cl)cc1)C(=O)c1cccc(S(=O)(=O)NCc2ccccc2)c1,-3,-22,-14%,-29%,2%,2%
CC(C)(C)c1ccc(-c2cnco2)cc1,0,-11,0%,16%,32%,33%
COc1ccc(-c2csc(NC(=O)CSc3nc(C)cs3)n2)cc1,x,x,-21%,-3%,x,x
N#Cc1ccc(C23CC4(C2)[C@H](CN(Cc2ccc(-c5ccccc5)cc2)[C@@H]4c2ccccc2)C3c2ccc(C(F)(F)F)cc2)cc1 (some centres undefined),-3,-5,-3%,1%,15µM*,u
C(=C\c1ccccc1)/CSc1nc2ncccc2[nH]1,25*,53*,10%,-26%,0%,u
CC(=O)Nc1nc2ccccc2n1CCN1CCOCC1,-3,9,14%,13%,11%,16%
CCOC(=O)C1C(=O)C=C(Nc2ccccc2F)CC1c1ccccc1 (centres undefined),46*,54*,7%,6%,0%,-13%
CC1(C)OC(=O)C(=CNn2cnc3ccccc3c2=O)C(=O)O1,32*,29,6%,24%,39%,37%
CC(C(=O)NC1(C#N)CCCCC1)N(C)CC(=O)Nc1ccc(Cl)c(Cl)c1 (centres undefined),x,x,-7%,u,u,u
O=C(/C=C/c1cccnc1)c1ccc(O)cc1,13*,8,-17%,-15%,u,-9%
CCOC(=O)Cc1csc(NC(=O)c2cccc(OC)c2)n1,12*,20,10%,-27%,10%,13%
COc1ccc(CCN2C(=O)C3C4C=CC(C5CC45)C3C2=O)cc1OC (centres undefined),5,16,-1%,-23%,17%,36%
C=C1[C@@H](C)[C@H]2[C@H](Cc3ccccc3)NC(=O)[C@]23OC(=O)/C=C/[C@H](O)CCC[C@@H](C)C/C=C/[C@H]3[C@@H]1O,8,33,3%,14%,x,x
COC(=O)Cc1c(C)c2ccc(OC3CCCCC3=O)cc2oc1=O (centres undefined),39*,30*,5%,-24%,54%,42%
COc1cc(C2NC(=O)NC(O)(C(F)(F)F)C2C(=O)c2ccc(Cl)cc2)ccc1O (centres undefined),10,12,-12%,20%,6%,45%
Cc1nn(Cc2c(F)c(F)c(F)c(F)c2F)c(C)c1NC(=O)c1c([N+](=O)[O-])cnn1C,-5,-16,2%,u,7%,x
Cn1nc(-c2ccccc2)c(C#N)c1Sc1cccc(Cl)c1,10,-8,29%,-22%,u,10µM*
Fc1ccc2c(c1)C(c1ccncc1)=NNC(c1ccccc1)=N2,62*,72*,26%,-10%,u,u
